Drawing on PubChem BioAssay, this text covers z-score and composite z-score for four molecules.

Test [1] can be described thus: E. coli DRC41 culture turbidity changes, primary screen, E. coli filamentation inducer project, strain DRC41, OD650, 48 h (AID 1152).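 Further: E. coli MC1000 strain DRC41 lacking acrAB efflux pump and sulA.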 The note with it: E. coli DRC41 (acrAB sulA), higher = more signal, called active from +8 up or from −8 down.
Test [2] in a line: small-molecule binders of probe aLefty1, primary screen, biochemical, small-molecule microarray, 635/667 nm fluorescence (AID 1153).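 Further: score merges spot fluorescence with signal-to-noise ratio from the scanned slide images.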 The settings on record: higher = more signal.
A short description of test [3]: PSAC antagonists in infected red cells, primary screen, cell-based, P. falciparum Indochina, OD700, 1 h (AID 1154). The note with it: P. falciparum Indochina infected RBC osmotic lysis, higher = more signal, called active from +8 up or from −8 down.
The nature of test [4]: PSAC antagonists in infected red cells, primary screen, cell-based, P. falciparum Indochina, OD700, 2 h (AID 1155).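 Further: lysis reports solute entry through the parasite surface anion channel PSAC; channel blockers reduce lysis of infected cells.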 The settings on record: P. falciparum Indochina infected erythrocytes, osmotic lysis OD700; higher = more signal, called active from +8 up or from −8 down.
The nature of test [5]: osmotic lysis modulators in infected erythrocytes, primary screen, PSAC antagonist project, cell-based, P. falciparum Indochina, OD700, 3 h (AID 1156). The settings on record: higher = more signal, called active from +8 up or from −8 down.
Test [6] can be described thus: PSAC antagonists in infected red cells, primary screen, cell-based, P. falciparum Indochina, OD700, 18 h (AID 1157). The settings on record: P. falciparum Indochina infected erythrocytes, osmotic lysis OD700, 18 h; higher = more signal, called active from +8 up or from −8 down.
Test [7] is described as follows: modulators of S6 phosphorylation in cells, primary screen, cell-based, A549, cytoblot, luminescence, serum-stimulated (AID 1158).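 Further: serum-stimulated A549 lung adenocarcinoma cells; signal is phosphorylated S6 detected by cytoblot immunostaining with HRP secondary.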 The settings on record: A549 phospho-S6 cytoblot, 5 h, higher = more signal.
Test [8] addresses NADPH oxidase 2 (Homo sapiens) (UniProt P04839). In words: NOX2-dependent H2O2 signal modulators, primary screen, NOX inhibitor project, cell-based, HEK293-NOX2, PMA-stimulated, Amplex Red fluorescence (AID 1159). Further: test concentration not given here. The settings on record: 45 min, higher = more signal, called active from +8 up or from −8 down.
The target in test [9] is NADPH oxidase 4 (Homo sapiens) (UniProt Q9NPH5). In words: NOX4-dependent H2O2 signal modulators, primary screen, NOX inhibitor project, cell-based, HEK293-NOX4, tetracycline-induced, Amplex Red fluorescence (AID 1160). The note with it: 45 min, higher = more signal, called active from +8 up or from −8 down.
In test [10] the target is NADPH oxidase 5 (Homo sapiens) (UniProt Q96PH1). In words: NOX5-dependent H2O2 signal modulators, primary screen, NOX inhibitor project, cell-based, HEK293-NOX5, Amplex Red fluorescence (AID 1161). The settings on record: HEK293-NOX5, ionomycin, 45 min, higher = more signal.
Test [11] is described as follows: A549 cell viability effects, profiling panel, calcein-AM fluorescence, 48 h, basal (AID 1162). Further: test concentration not given here. The settings on record: higher = more signal.
Test [12] in a line: adipocyte viability effects, profiling panel, cell-based, 3T3-L1 adipocytes, calcein-AM fluorescence, 48 h, basal (AID 1163). Further: test concentration not given here. The settings on record: 3T3-L1 adipocytes viability, higher = more signal.
Test [13] in a line: HepG2 cell viability effects, profiling panel, calcein-AM fluorescence, 48 h, basal (AID 1164). Further: test concentration not given here. The note with it: higher = more signal.
The nature of test [14]: MM1S cell viability effects, profiling panel, calcein-AM fluorescence, 48 h, basal (AID 1165).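 Further: viability of MM1S multiple myeloma cells under basal unstimulated conditions; test concentration not given here.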 The note with it: higher = more signal.
Test [15] is described as follows: basal RPMI8226 viability, no added stimulus, profiling panel, cell-based, calcein-AM fluorescence, 48 h, PK04 Diversity Set (AID 1166).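 Further: cells grown under basal conditions without added stimulus; test concentration not given here.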 The settings on record: RPMI8226 myeloma viability, higher = more signal.
Test [16] is described as follows: basal HepG2 mitochondrial membrane potential changes, profiling panel, cell-based, JC-1 fluorescence, 24 h, 100 nL compound (AID 1167). Further: test concentration not given here. The settings on record: higher = more signal.
A short description of test [17]: basal 3T3-L1 adipocyte mitochondrial potential changes, profiling panel, cell-based, JC-1 fluorescence, 3T3-L1 adipocytes, 24 h, 100 nL compound (AID 1168). Further: test concentration not given here. The note with it: JC-1 mitochondrial fluorescence, higher = more signal, called active from +8 up or from −8 down.
Test [18] in a line: basal RPMI8226 mitochondrial membrane potential changes, profiling panel, cell-based, JC-1 fluorescence, 24 h, 100 nL compound (AID 1169). Further: test concentration not given here. The settings on record: RPMI8226 myeloma, JC-1 mitochondrial potential fluorescence, higher = more signal.
Test [19] can be described thus: basal MM1S mitochondrial membrane potential changes, profiling panel, cell-based, JC-1 fluorescence, 24 h, 100 nL compound (AID 1170). Further: test concentration not given here. The settings on record: higher = more signal.
Test [20] is described as follows: A549 lung cancer cell viability effects, profiling panel, resazurin fluorescence, 24 h, PK04 Diversity Set (AID 1171). Further: test concentration not given here. The settings on record: higher = more signal, called active from +8 up or from −8 down.

Calls of active or inactive are those of the source.

Chain of NADPH oxidase 2 (Homo sapiens) (P04839 whole entry, looked up): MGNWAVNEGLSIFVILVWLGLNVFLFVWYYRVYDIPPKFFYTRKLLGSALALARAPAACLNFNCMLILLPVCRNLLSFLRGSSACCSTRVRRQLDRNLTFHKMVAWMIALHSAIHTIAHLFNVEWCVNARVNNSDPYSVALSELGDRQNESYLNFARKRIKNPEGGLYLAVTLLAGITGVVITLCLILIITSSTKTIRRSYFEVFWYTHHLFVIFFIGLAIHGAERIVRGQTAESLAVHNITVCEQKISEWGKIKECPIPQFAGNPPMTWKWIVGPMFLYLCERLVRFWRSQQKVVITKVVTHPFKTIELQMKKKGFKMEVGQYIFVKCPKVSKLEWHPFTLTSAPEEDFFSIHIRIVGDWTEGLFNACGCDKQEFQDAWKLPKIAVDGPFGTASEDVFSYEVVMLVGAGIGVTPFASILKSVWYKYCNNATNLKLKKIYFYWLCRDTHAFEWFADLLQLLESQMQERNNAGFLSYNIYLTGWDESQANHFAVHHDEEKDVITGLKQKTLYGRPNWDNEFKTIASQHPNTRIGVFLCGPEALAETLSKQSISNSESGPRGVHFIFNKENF
Chain of NADPH oxidase 5 (Homo sapiens) (Q96PH1 whole entry, looked up): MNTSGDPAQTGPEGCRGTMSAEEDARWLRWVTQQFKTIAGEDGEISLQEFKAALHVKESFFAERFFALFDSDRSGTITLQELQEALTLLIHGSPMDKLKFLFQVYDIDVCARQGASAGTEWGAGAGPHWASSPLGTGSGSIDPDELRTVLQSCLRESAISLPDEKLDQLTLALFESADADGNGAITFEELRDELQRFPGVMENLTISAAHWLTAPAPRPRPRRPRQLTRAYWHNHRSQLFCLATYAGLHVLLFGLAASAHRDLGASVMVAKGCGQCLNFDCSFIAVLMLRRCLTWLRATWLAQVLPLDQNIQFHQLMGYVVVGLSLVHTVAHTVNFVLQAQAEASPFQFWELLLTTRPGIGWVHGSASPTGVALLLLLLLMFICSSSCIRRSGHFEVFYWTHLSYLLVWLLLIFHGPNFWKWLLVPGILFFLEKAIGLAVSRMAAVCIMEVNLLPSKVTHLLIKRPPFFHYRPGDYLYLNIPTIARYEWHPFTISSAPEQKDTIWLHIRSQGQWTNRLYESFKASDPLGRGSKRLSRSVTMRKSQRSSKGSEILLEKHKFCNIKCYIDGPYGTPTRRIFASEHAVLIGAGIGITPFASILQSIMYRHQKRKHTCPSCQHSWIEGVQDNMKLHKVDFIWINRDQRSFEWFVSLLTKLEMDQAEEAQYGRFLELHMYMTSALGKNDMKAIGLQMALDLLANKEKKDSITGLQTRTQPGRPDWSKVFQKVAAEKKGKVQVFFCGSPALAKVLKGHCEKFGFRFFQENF
Chain of NADPH oxidase 4 (Homo sapiens) (Q9NPH5 whole entry, looked up): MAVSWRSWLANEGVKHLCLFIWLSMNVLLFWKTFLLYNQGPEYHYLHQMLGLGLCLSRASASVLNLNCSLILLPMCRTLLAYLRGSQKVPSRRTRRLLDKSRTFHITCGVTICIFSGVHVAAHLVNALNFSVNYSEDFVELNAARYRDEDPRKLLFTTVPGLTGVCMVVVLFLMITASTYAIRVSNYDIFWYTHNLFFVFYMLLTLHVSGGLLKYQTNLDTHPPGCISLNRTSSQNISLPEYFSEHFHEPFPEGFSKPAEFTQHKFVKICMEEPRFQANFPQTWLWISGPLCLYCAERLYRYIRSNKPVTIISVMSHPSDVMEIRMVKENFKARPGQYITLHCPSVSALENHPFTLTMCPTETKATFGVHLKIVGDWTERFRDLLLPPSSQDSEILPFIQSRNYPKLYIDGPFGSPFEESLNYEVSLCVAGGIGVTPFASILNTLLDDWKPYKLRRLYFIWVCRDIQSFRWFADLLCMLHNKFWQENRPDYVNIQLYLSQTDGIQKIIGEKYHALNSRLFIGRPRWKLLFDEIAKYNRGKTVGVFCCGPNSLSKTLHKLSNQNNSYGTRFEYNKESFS

As for `COC(=O)[C@@]1(Cc2ccccc2CN=[N+]=[N-])COC(c2ccc(OCCCO)cc2)=N1`, the z-score in test [1] is -0.156 (inactive); in test [3], 23.8 (active); in test [4], 9.9 (active); in test [5], 4.61 (inactive); in test [6] it was 0.959 (inactive); in test [7] it was 0.202. Moreover, the z-score in test [8] was -3.07 (inactive); in [9], -0.519 (inactive); in test [10], -3.18; in [11], -1.19; in [12], -0.19; in test [13], -0.891. Further, the z-score in test [14] is -3.53; in test [15], -0.691; in test [16] it was -2.15; in test [17], -0.428 (inactive); in test [18] it was -1.01; in test [19], 0.515. Also, in test [20], the z-score was -0.657 (inactive). Moreover, in [2], the composite z-score was 0.2.
For `COCCOC(=O)N1C(=O)[C@@]2(c3cc(C#CCC(C(=O)OC)C(=O)OC)ccc31)[C@H](C(=O)N1CCCCCCC1)[C@H]1C(=O)O[C@H](c3ccccc3)[C@H](c3ccccc3)N1[C@@H]2c1ccccc1OCCO`, the z-score is 0.822 (inactive) in test [1]; 2.04 (inactive) in test [3]; -0.228 (inactive) in test [4]; 0.489 (inactive) in [5]; -1.21 (inactive) in [6]; 2.14 in test [7]. For the same molecule, the z-score in [8] is -0.817 (inactive); in test [9], -0.194 (inactive); in test [10], -1.87; in [11], -0.143; in test [12], 1.83; in test [13], 0.0429. Moreover, the z-score is -0.284 in test [14]; -1.56 in test [15]; -0.747 in [16]; 2.14 (inactive) in test [17]; -0.124 in test [18]; -0.892 in [19]. The z-score in test [20] is 0.822 (inactive). This molecule displayed a composite z-score in test [2] of 2.72.
With `C=CCNC(=O)[C@H]1[C@@H]2C(=O)O[C@@H](c3ccccc3)[C@@H](c3ccccc3)N2[C@@H](c2ccc(O)cc2)[C@]12C(=O)Nc1ccc(C#CC3=CCCCC3)cc12`, the z-score in [1] was -0.164 (inactive); in test [3], 1.54 (inactive); in test [4], 1.23 (inactive); in test [5], -0.355 (inactive); in [6] it was 1.1 (inactive); in test [7], -0.101. For the same molecule, the z-score was 1.18 (inactive) in test [8]; 0.676 (inactive) in test [9]; 1.61 in [10]; -0.931 in test [11]; -0.826 in test [12]; -0.66 in test [13]. In addition, the z-score in test [14] was -3.3; in test [15], -4.46; in [16], -0.341; in [17], 0.523 (inactive); in test [18], -1.14; in test [19] it was -1.79. Also, the z-score in [20] is -1.63 (inactive). Besides, the composite z-score in test [2] is 0.802.
As to `COCCOC(=O)N1C(=O)[C@@]2(c3cc(C#CC4=CCCCC4)ccc31)[C@H](C(=O)N1CCc3cc(OC)c(OC)cc3C1)[C@H]1C(=O)O[C@H](c3ccccc3)[C@H](c3ccccc3)N1[C@@H]2c1ccc(O)cc1`, the z-score in [1] is 0.448 (inactive); in [3], 0.996 (inactive); in [4], 0.755 (inactive); in test [5] it was 0.067 (inactive); in [6], 0.827 (inactive); in test [7], 0.228. For the same molecule, the z-score in test [8] is 1.58 (inactive); in [9] it was -0.0332 (inactive); in [10], 1.18; in test [11], 0.59; in [12], 0.479; in test [13] it was 0.334. Further, the z-score is -1.16 in test [14]; -0.583 in [15]; -0.427 in test [16]; 0.508 (inactive) in test [17]; -0.388 in test [18]; 0.403 in test [19]. Moreover, in test [20], the z-score was 0.481 (inactive). Also, in test [2], the composite z-score worked out at 0.679.
